Screening results as filed in PubChem BioAssay.
Only some compounds are listed: those with a hit (about 0.63% of all), similar ones and a draw of the others.
TSHR antag: Antagonists of the Thyroid Stimulating Hormone Receptor: HTS campaign | TSHR-expressing cells, TSH-stimulated cAMP HTRF, 2 h; stronger effect = lower value | hit rate 0.2% among 330,000 | AID 504810, 2011 | activity change, negative = inhibition, % at 11.5 µM;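 active = activity change below a set negative limit, meaning inhibition stronger than a set level, cut at about -70% in these data; inconclusive = activity change between two set negative limits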; also: % is scaled to controls: 0 for no effect and ±100 for the full control effect
Target sequence (P16473 whole entry, looked up): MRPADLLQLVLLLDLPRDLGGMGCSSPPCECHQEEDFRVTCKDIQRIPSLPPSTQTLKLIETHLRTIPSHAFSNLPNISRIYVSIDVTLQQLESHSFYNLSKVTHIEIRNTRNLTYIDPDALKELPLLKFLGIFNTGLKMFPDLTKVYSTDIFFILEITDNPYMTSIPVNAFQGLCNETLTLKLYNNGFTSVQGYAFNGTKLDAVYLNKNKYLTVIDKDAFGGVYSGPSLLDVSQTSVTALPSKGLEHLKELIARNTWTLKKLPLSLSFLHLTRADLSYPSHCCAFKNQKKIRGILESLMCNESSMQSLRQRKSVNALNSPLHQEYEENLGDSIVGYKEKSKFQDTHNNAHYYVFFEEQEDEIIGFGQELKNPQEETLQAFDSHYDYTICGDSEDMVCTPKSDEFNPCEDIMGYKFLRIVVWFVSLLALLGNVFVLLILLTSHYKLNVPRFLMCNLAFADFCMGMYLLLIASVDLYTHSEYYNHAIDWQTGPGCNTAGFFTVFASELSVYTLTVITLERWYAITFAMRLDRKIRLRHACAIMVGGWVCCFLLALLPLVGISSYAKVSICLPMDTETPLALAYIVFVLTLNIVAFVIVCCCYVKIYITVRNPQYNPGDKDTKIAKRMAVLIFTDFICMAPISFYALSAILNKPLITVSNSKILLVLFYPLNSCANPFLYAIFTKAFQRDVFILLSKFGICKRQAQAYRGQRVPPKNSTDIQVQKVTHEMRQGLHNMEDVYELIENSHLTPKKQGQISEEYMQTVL
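Read-out is FRET at 665 nm (cryptate excitation 337 nm) from a cryptate-tagged anti-cAMP antibody, competed by cell cAMP against cAMP-d2. Compounds are tested on freshly harvested TSHR cells challenged with 4nM TSH (EC80) for 2 hours at 37 deg C.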
gsp antag: qHTS for Antagonists of gsp, the Etiologic Mutation Responsible for Fibrous Dysplasia/McCune-Albright Syndrome: qHTS. gsp-mutant cells, cAMP HTRF, 30 min. Potency, µM (titrated, usually from 76.9 µM), inactives show at the highest dose activity change, negative = inhibition, actives largely listed as inhibitors. hit rate 0.4% among 340,000. AID 624288, 2012; calls by dose curve; cell line not stated here;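 also: intracellular cAMP measured with PDE inhibitor Ro 20-1724 present during compound exposure; potency is read from the fitted curve at half-maximal effect; % is scaled to controls: 0 for no effect and ±100 for the full control effect; nearly all actives have a fitted effect of over 65% in size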
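Cells in G418 medium, seeded 16-24 h, 37C; buffer exchange to DPBS + 1 mM CaCl2, 0.5 mM MgCl2, 0.05% BSA; cpds in DMSO + […] (300 uM stock), 30 min 37C; HTRF cAMP detection.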
gsp agonist: qHTS for Agonist of gsp, the Etiologic Mutation Responsible for Fibrous Dysplasia/McCune-Albright Syndrome: qHTS; Potency, µM (top dose mostly 76.9 µM), for the others: top-dose activation (cAMP increase), usual class: activators; gsp mutant cells, cAMP HTRF, 30 min; hit rate 0.13% among 340,000; active = well fitted activation curve with a large enough effect; inconclusive = small, poorly fitted or top-dose-only effect, or another doubt; inactive = no such curve, though single readings can be large or run the other way; cell line not stated here;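 also: phosphodiesterase inhibitor Ro 20-1724 added with compounds to block cAMP breakdown; potency is read from the fitted curve at half-maximal effect; nearly all actives have a fitted effect of over 60% in size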
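Cells in DMEM/10% FBS with G418 were pretreated with compounds in DMSO plus […] (300 uM stock) for 30 min at 37C. cAMP was measured by HTRF (cAMP-d2 plus anti-cAMP antibody-K) after 30 min at room temperature.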
ASM inhibitor: Inhibitors of Secretory Acid Sphingomyelinase (S-ASM): qHTS. Potency, µM (top dose mostly 57.5 µM), for the others: at the highest dose activity change, negative = inhibition, most hits filed as inhibitors. placental ASM, HMU-PC fluorogenic substrate, 60 min. hit rate 0.006% among 340,000. Sphingomyelin phosphodiesterase (Homo sapiens), P17405. AID 504937, 2011; active = well fitted inhibition curve with a large enough effect; inconclusive = small, poorly fitted or top-dose-only effect; inactive = no such curve, though single readings can be large or run the other way; also: potency is read from the fitted curve at half-maximal effect
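HMU-PC0 cleavage (9 uM final) by human placental ASM, 60 min at 37 °C following 10 min compound exposure at RT; stopped at pH 10, fluorescence Ex 386/Em 447 nm.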
* = called active by the depositor; ? = inconclusive; nt = no result given; [ ] = another dose, or the depositor's remark.

SMILES | TSHR antag | gsp antag | gsp agonist | ASM inhibitor
CCSc1nnc(SCC(=O)c2c(N)n(C)c(=O)n(C)c2=O)s1 | -7 | -2% | 1%[15.4 µM] | -5%
Cc1ccc(Cl)cc1NC(=O)CON=C(N)c1ccccc1 | -14 | 0% | -34%[15.4 µM] | 5%
CN1C2Cc3c(n(C)c4ccccc34)C1CC=C2CO (stereo unspecified) | -5 | 2% | nt | 4%
COc1ccccc1/C=C/C(=O)c1c2c(c(C)[nH]c1=O)CCCC2 | -19 | 50µM* | 25% | -1%
CC(=O)c1cccc(NC(=O)COc2cc3oc(=O)c(CC(C)O)c(C)c3cc2Cl)c1 (stereo unspecified) | -1 | 32µM* | 6%[15.4 µM] | -18%
Cc1ccc(CN2C(=O)c3ccccc3Sc3ccc(C(=O)NCCN4CCOCC4)cc32)cc1 | -136* | -3% | 26% | -3%
CC(=O)N1CCN(C(=O)c2ccc(S(=O)(=O)Nc3cccc(C(F)(F)F)c3)cc2)CC1 | -3 | ? | 11%[15.4 µM] | 4%
CCCCCCCCOC(=O)c1c(CSC(=N)N)n(C)c2cc(Br)c(OC(C)=O)cc12 | 6 | -8% | -1% | 32µM*
O=C(Nc1ncc(S(=O)(=O)c2ccc([N+](=O)[O-])cc2)s1)c1cccc2ccccc12 | -82* | 0% | -3% | -9%
Cc1nc(S/C(=C/c2ccc(-c3cc(Cl)ccc3C)o2)C(=O)O)n[nH]1 | -6 | 28µM* | -25% | -10%
O=S(=O)(Nc1ccc2c3c(cccc13)CC2)c1ccc(F)cc1 | 24 | -15% | -3% | -14%
CC1CCCC(C)N1C(=O)CSCc1ccc(Cl)cc1 (stereo unspecified) | 1 | 35µM* | -43% | -3%
O=C1C=CC(=O)N1CCCCCCCCCCN1C(=O)C=CC1=O | nt | 35µM* | 9% | 1%
CCN(CC(=O)Nc1c(F)cccc1F)C(=O)CCc1ccc(OC)cc1 | -2 | 15% | -6%[15.4 µM] | 3%
Cc1cc(NC(=O)CSc2nnc(-c3cccnc3)n2Cc2ccccc2)no1 | -6 | -1% | 3%[15.4 µM] | 3%
CCN(CC)S(=O)(=O)c1ccc2c(c1)nc(SCn1nnc3ccccc3c1=O)n2CC | 6 | 6% | 35µM* | -6%
CN(Cc1ccon1)Cc1cn(C)nc1-c1cccc(Cl)c1 | -5 | 2% | -3%[15.4 µM] | 4%
COc1cc(OC)cc(C(=O)NCCOC23CC4CC(CC(C4)C2)C3)c1 | -13 | -16% | 2.5µM* | 6%
CCN(CC)CCn1c(=S)[nH]c2cc(C(=O)N3CC(C)CC(C)C3)ccc2c1=O (stereo unspecified) | -2 | 13% | ? | 4%
CN(Cc1cn(C)nc1-c1ccc(Oc2ccccc2)cc1)Cc1cnc2ccccn12 | -14 | 40µM* | ? | 2%
COc1ccc(S(=O)(=O)N2CCCCC2)cc1NC(=O)c1c(F)cccc1Cl | 30 | 0% | -27% | -3%
COc1cc(Br)c(CN2CCCN(C)CC2)cc1OC | 10 | 8% | ? | -3%
CC(C(=O)NC1CC1)c1ncc(C(F)(F)F)cc1Cl (stereo unspecified) | -5 | 20% | 5%[15.4 µM] | 1%
COc1ccc(/C=C(\C#N)C(=O)N2COCC2(C)C)cc1 | -75* | 13% | 6% | 4%
CN(Cc1ccccc1F)c1nc(-c2cccs2)nc2ccccc12 | 39 | 11µM* | 19%[15.4 µM] | -7%
SMILES | TSHR antag | gsp antag | gsp agonist | ASM inhibitor
Cc1cccn2c(=O)cc(CSc3nnc(NC(=O)COc4ccccc4)s3)nc12 | -9 | nt | nt | nt
COc1cc(C(=O)OCCNC(=O)c2cccnc2)cc(OC)c1OC | -15 | 0% | 10%[15.4 µM] | -2%
O=C(CSc1ccc2nnc(-c3ccncc3)n2n1)NCc1ccco1 | 15 | 10% | 18µM* | -2%
COC(=O)c1c(NC(NC(=O)CC(C)C)C(Cl)(Cl)Cl)sc2c1CCC2 (stereo unspecified) | -47 | ? | -12% | -11%
CCC(C(=O)NC1CC1)n1nc(C)c2c(C)n(-c3ccc(C)cc3)nc2c1=O (stereo unspecified) | -7 | 6% | 3% | -4%
CCC(Sc1ccc2nnc(-c3cccnc3)n2n1)C(=O)O (stereo unspecified) | 25 | 12% | 2.5µM* | -2%
CCn1cc([N+](=O)[O-])c(C(=O)N2N=C(c3cccc4ccccc34)CC2c2ccccc2O)n1 (stereo unspecified) | -10 | 28µM* | 14% | ?
Cn1c(=O)c2ncn(CC(=O)Nc3ccc4c5c(cccc35)CC4)c2n(C)c1=O | -8 | -3% | 32µM* | 5%
Cc1ccc(NC2=C/C(=N\S(=O)(=O)c3cccs3)c3ccccc3C2=O)c(C)c1 | -36 | -13% | 0%[15.4 µM] | -14%
CC1CC1C(=O)OCc1cc(=O)n2cc(Br)ccc2n1 (stereo unspecified) | 1 | 5% | ? | -1%
CCOc1cccc(C2/C(=C(\O)c3ccc4c(c3)OCCO4)C(=O)C(=O)N2Cc2ccncc2)c1 (stereo unspecified) | -12 | 19% | ? | -1%
Cc1ccc(Sc2ccc(NC(=O)c3ccc(S(C)(=O)=O)cc3Cl)cc2)cc1 | 9 | 24% | 32µM* | -10%
CCOc1ccc(NC(=O)c2ccc(N3CC4CC(C3)c3cccc(=O)n3C4)c(NC(=O)CCN3CCOCC3)c2)cc1 (stereo unspecified) | 6 | -5% | -5% | 2%
O=C(CCS(=O)(=O)c1ccc(Br)cc1)NC1CCCC1 | 5 | 10% | 4µM* | 0%
CC(C)CN1C(=O)c2ccc(C(=O)Nc3ccccn3)cc2C1=O | -2 | 22% | -11% | 2%
O=C(C[C@@H]1C[C@H]2c3cc(NC(=O)C4CCC4)ccc3O[C@H]2[C@@H](CO)O1)NCc1ccc(-c2ccccc2)cc1 | nt | nt | 32µM* | nt
O=C(Nc1ccccc1Cl)N1CCCN(c2nc(-c3ccccc3)ns2)CC1 | -10 | ? | -38% | -21%
O=C(NCCc1ccccc1)c1cccnc1N1CCCCCC1 | -80* | -6% | 5% | 1%
CCCCNc1c(-c2ccc(SC(C)CC)c(OC)c2)nc2ccc(Cl)cn12 (stereo unspecified) | -15 | -5% | 5% | 235%
Cc1cc(O)c(C(C)C)cc1NC(=S)Nc1cc(C(C)C)c(O)cc1C | nt | 28µM* | -1% | -1%
N#C/C(=C(/O)c1ccco1)c1nc2ccccc2[nH]1 | -1 | 3% | 16% | -1%
NC(=S)NCCC[C@H](N)C(=O)O | -13 | nt | nt | nt
O=C(/C=C/c1ccc2c(c1)OCO2)Nc1nc(-c2ccccc2)cs1 | -79* | -18% | -1% | 29%
COc1ccc(-n2c(=S)[nH]c3cc(C(=O)NCc4ccc(F)cc4)ccc3c2=O)c(OC)c1 | 0 | 25µM* | 7%[15.4 µM] | -7%
NS(=O)(=O)c1ccc(CCNC(=O)COC(=O)CCc2ccccc2)cc1 | 11 | 2% | -14% | 2%
Cc1ncc(CO)c2c1Oc1nc(-c3ccccc3)nc(SCC(=O)N(C)c3ccccc3)c1C2 | 34 | nt | nt | nt
N#C/C(=C(/O)c1ccco1)c1nc2ccccc2s1 | -22 | 35µM* | -16% | -9%
CC(=O)c1ccc(N2CCN(C(=O)CCCn3c(=O)[nH]c4ccc(Br)cc4c3=O)CC2)cc1 | -14 | 35µM* | 20% | -12%
NC(=O)C1=CN(C2OC(COP(=O)(O)OP(=O)(O)OC[C@H]3O[C@@H](n4cnc5c(N)ncnc54)[C@H](OP(=O)(O)O)[C@@H]3O)C(O)C2O)C=CC1 (stereo partly specified) | -14 | nt | nt | nt
